# Test results published in PubChem BioAssay AID2185 (Vanderbilt High Throughput Screening Facility, 2009).
# Results with a measured potency or affinity are listed apart. Values without a mark were called inactive. How the calls were made is not given here.
# Biological target: Metabotropic glutamate receptor 4 (Rattus norvegicus) (UniProt P31423)
# Experiment: PubChem AID 2185
# Conditions: HEK/GIRK cells expressing rat mGluR4, thallium flux PAM; hits give high values
# Chain of Metabotropic glutamate receptor 4 (Rattus norvegicus) (P31423 whole entry, looked up): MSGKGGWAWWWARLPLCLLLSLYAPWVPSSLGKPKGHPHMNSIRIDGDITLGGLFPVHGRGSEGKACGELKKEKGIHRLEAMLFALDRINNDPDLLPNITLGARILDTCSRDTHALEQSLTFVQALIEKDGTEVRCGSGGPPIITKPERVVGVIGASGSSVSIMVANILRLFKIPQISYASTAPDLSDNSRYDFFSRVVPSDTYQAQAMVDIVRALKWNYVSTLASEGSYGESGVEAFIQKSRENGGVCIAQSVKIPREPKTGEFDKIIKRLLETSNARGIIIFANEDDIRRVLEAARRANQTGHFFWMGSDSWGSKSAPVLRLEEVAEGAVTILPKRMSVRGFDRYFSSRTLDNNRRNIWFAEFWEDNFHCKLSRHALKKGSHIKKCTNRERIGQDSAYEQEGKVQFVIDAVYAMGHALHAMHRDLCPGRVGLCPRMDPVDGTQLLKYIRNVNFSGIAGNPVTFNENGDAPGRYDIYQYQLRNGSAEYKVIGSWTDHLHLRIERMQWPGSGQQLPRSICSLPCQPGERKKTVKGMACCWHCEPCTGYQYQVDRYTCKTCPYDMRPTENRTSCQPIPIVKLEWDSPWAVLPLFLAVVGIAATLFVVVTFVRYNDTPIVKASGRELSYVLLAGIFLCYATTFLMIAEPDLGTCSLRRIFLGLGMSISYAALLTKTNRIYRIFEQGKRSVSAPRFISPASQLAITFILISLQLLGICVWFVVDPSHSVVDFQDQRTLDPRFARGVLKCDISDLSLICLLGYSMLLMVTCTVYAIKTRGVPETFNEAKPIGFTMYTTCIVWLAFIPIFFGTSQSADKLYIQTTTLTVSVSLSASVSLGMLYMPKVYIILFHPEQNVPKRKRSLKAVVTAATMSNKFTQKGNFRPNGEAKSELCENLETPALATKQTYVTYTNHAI
row,SMILES,% glutamate max
1,O=C(Nc1ccc(N2CCCS2(=O)=O)cc1)c1ccccn1,30.1%
2,O=C(Nc1cccc(C(F)(F)F)n1)c1ccccn1,25.1%
3,COc1cc(NC(=O)c2ccccn2)ncn1,25.5%
